Reference: PubChem BioAssay (Tox21)
“And” between values parts separate entries of the source, which are not always exact repeats. Equal entries are not always repeated. Records with an inconclusive call do not appear. A call without a number means that no potency is given here. Some compounds were tested as several samples or in several runs, with calls that do not always agree. The source made the active and inactive calls. Unless noted, calls follow the shape of the dose curve; as a rule, active = well fitted curve in the direction sought with a large enough effect in the repeat runs; inconclusive = weak or mixed curves; inactive = no such curve, though single readings can be large; an effect the other way counts as inactive or inconclusive.

What was measured:
[1] = qHTS assay to identify small molecule agonists of the peroxisome proliferator-activated receptor delta (PPARd) signaling pathway - cell viability counter screen (AID 743211); also: nearly all actives have a fitted effect of over 55% in size
Outline: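 Tox21 library compounds, delivered in DMSO, were incubated 17 h with PPARd-bla HEK293H cells; cytotoxicity was taken from CellTiter-Glo luminescence read 30 min after reagent addition.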

[2] = target: Peroxisome proliferator-activated receptor delta (Homo sapiens) (UniProt Q03181); assay: qHTS assay to identify small molecule agonists of the peroxisome proliferator-activated receptor delta (PPARd) signaling pathway (AID 743212; calls by dose curve)
Chain of Peroxisome proliferator-activated receptor delta (Homo sapiens) (Q03181 whole entry, looked up): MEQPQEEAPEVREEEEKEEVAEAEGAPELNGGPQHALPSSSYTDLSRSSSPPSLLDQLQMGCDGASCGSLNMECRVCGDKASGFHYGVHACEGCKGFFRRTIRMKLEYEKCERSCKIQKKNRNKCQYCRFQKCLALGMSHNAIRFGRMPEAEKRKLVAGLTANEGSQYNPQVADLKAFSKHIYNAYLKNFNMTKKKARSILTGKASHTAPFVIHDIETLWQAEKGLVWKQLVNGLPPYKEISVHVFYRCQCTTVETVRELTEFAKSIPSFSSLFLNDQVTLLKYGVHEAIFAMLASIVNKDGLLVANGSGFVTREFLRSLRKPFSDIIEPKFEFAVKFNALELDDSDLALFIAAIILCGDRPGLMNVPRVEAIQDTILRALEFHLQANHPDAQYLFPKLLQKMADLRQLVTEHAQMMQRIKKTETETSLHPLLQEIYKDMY
Outline: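 Tox21 library screened in GeneBLAzer PPARd UAS-bla HEK293H cells. After compound treatment at 37 C, a FRET-based beta-lactamase substrate was applied for 2 h and fluorescence recorded.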

[3] = qHTS assay to identify small molecule antagonists of the peroxisome proliferator-activated receptor delta (PPARd) signaling pathway - cell viability counter screen (AID 743213); also: nearly all actives have a fitted effect of over 50% in size; also: potency is read from the fitted curve at half-maximal effect
Outline: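 CellTiter-Glo was added to PPARd-bla HEK293H wells following 17 h compound treatment in the presence of 300 nM L165041. Luminescence was recorded after 30 min at room temperature.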

[4] = target: Peroxisome proliferator-activated receptor delta (Homo sapiens) (UniProt Q03181); assay: qHTS assay to identify small molecule antagonists of the peroxisome proliferator-activated receptor delta (PPARd) signaling pathway (AID 743215; active = well fitted inhibition curve with a large enough effect in the signal ratio in the repeat runs, not every such curve was filed as active; the % refers to the signal ratio;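 also: cells stimulated with agonist L165041 at 300 nM final during compound exposure; series mostly up to about 62 µM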)
Outline: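 Agonist L165041 (300 nM final) added with compound to PPARd-bla HEK293H UAS-bla reporter cells; 17 h incubation at 37 C. Read-out: LiveBLAzer FRET substrate, 2 h at room temperature, fluorescence intensity.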

[5] = qHTS assay to identify small molecule agonists of the farnesoid-X-receptor (FXR) signaling pathway - cell viability counter screen (AID 743218); also: nearly all actives have a fitted effect of over 45% in size; also: potency is read from the fitted curve at half-maximal effect
Outline: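 Viability counter screen in the same wells: CellTiter-Glo luminescence, 30 min room-temperature incubation, measured after the beta-lactamase read. Cells were GeneBLAzer FXR-UAS-bla HEK 293T, compound-treated 16 h at 37C.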

[6] = qHTS assay to identify small molecule antagonists of the farnesoid-X-receptor (FXR) signaling pathway - cell viability counter screen (AID 743221; active = well fitted cell-killing curve with a large enough effect in the repeat runs, not every such curve was filed as active; also: nearly all actives have a fitted effect of over 50% in size; also: potency is read from the fitted curve at half-maximal effect)
Outline: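 Cytotoxicity is taken from ATP luminescence (CellTiter-Glo, 30 min, room temperature) in FXR-bla HEK 293T cells previously incubated 16 h at 37 C with compound and chenodeoxycholic acid at 50 uM final.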

[7] = target: Vitamin D3 receptor (Homo sapiens) (UniProt P11473); assay: qHTS assay to identify small molecule agonists of the vitamin D receptor (VDR) signaling pathway (AID 743222; calls by dose curve)
Chain of Vitamin D3 receptor (Homo sapiens) (P11473 whole entry, looked up): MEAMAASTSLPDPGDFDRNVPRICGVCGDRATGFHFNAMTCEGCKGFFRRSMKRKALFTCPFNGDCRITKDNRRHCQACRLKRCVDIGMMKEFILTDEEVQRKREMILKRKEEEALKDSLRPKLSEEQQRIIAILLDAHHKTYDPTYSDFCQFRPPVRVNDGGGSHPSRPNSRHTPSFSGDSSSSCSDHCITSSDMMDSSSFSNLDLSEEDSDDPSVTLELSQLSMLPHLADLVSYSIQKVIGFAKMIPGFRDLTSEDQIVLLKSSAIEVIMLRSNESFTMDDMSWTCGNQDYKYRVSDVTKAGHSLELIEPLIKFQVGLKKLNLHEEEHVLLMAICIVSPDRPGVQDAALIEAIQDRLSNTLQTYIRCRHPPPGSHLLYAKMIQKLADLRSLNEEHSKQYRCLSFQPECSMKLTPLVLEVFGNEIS
Outline: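 Agonist mode, beta-lactamase reporter: fluorescence from LiveBLAzer B/G FRET substrate (2 h, room temperature) read after 16 h compound treatment at 37 C of VDR-bla cells, which were pre-incubated 4 h after seeding.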

[8] = target: Vitamin D3 receptor (Homo sapiens) (UniProt P11473); assay: qHTS assay to identify small molecule antagonists of the vitamin D receptor (VDR) signaling pathway (AID 743223; active = well fitted inhibition curve with a large enough effect in the signal ratio in the repeat runs, not every such curve was filed as active; the % refers to the signal ratio)
Outline: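 Quantitative HTS in VDR-bla reporter cells stimulated with 1alpha,25-dihydroxyvitamin D3, 3 nM final. Compound exposure 16 h, 37C, 5% CO2. Read-out: beta-lactamase FRET substrate fluorescence, 2 h RT.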

[9] = qHTS assay to identify small molecule agonists of the vitamin D receptor (VDR) signaling pathway - cell viability counter screen (AID 743224); also: series mostly up to about 63 µM; nearly all actives have a fitted effect of over 50% in size
Outline: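 Counter screen run in the same wells as the VDR-bla reporter assay: CellTiter-Glo luminescence, 30 min at room temperature, after 16 h compound treatment at 37C of cells pre-plated for 4 h.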

[10] = qHTS assay to identify small molecule antagonists of the vitamin D receptor (VDR) signaling pathway - cell viability counter screen (AID 743225); also: nearly all actives have a fitted effect of over 50% in size
Outline: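 Same-well multiplex: following 16 h treatment of HEK 293T cells carrying a UAS-driven beta-lactamase reporter with compound and agonist (3 nM final), and a 2 h FRET substrate step, CellTiter-Glo was added and luminescence read after 30 min.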

[11] = qHTS assay to identify small molecule agonists of the NFkB signaling pathway (AID 1159509; active = well fitted curve in the direction sought with a large enough effect in the signal ratio in the repeat runs, not every such curve was filed as active; the % refers to the signal ratio; also: series mostly up to about 61 µM)
Outline: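 Pathway activation was measured in ME-180 cells stably expressing beta-lactamase under NF-kB response element control. Substrate cleavage was read as the 460/530 nm emission shift after 5 hr compound incubation.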

[12] = qHTS assay to identify small molecule agonists of the NFkB signaling pathway - cell viability counter screen (AID 1159515; calls by dose curve; also: series mostly up to about 61 µM; nearly all actives have a fitted effect of over 55% in size)
Outline: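 Read by CellTiter-Glo luminescence (30 min, room temperature) in the wells also used for the beta-lactamase FRET read. ME-180 NFkB-bla cells at 2,000 per well were plated overnight, then exposed to compound for 5 hr at 37 C.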

[13] = qHTS assay to identify small molecule agonists of the endoplasmic reticulum stress response signaling pathway (AID 1159516; active = well fitted activation curve with a large enough effect in the signal ratio in the repeat runs, not every such curve was filed as active; the % refers to the signal ratio)
Outline: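 Ratiometric FRET readout (405 nm excitation; 460 and 530 nm emission) of a beta-lactamase gene driven by the ER stress response element, after 2 hr substrate loading. HeLa ESRE-bla cells were seeded overnight and treated with compounds for only 5 hr at 37 C.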

[14] = qHTS assay to identify small molecule agonists of the endoplasmic reticulum stress response signaling pathway - cell viability counter screen (AID 1159517; calls by dose curve)
Outline: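 In parallel with the ESRE reporter read, cytotoxicity was scored by CellTiter-Glo luminescence (30 min, room temperature) on HeLa ESRE-bla cells dosed for 5 hr.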

[15] = qHTS assay to identify small molecule antagonists of the retinoid-related orphan receptor gamma (ROR-gamma) signaling pathway - cell viability counter screen (AID 1159520); also: nearly all actives have a fitted effect of over 50% in size
Outline: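 Tet-on ROR gamma CHO cells were given compounds for 2 hr, then doxycycline hyclate at 1 uM final, and incubated 16 hr at 37 C. Viability was measured as ATP content by CellTiter-Glo luminescence.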

[16] = target: Nuclear receptor ROR-gamma (Homo sapiens) (UniProt P51449); assay: qHTS assay to identify small molecule antagonists of the retinoid-related orphan receptor gamma (ROR-gamma) signaling pathway (AID 1159521; also: nearly all actives have a fitted effect of over 50% in size; also: potency is read from the fitted curve at half-maximal effect)
Outline: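 Inducible-expression reporter assay: doxycycline (1 uM final) switched on RORγ in CHO cells bearing a ROR response element-luciferase construct, with test compounds present from 2 h beforehand. Decreased luminescence after 16 h defined antagonist activity.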

[17] = qHTS assay to identify small molecule agonists of the AP-1 signaling pathway - cell viability counter screen (AID 1159525; calls by dose curve; also: nearly all actives have a fitted effect of over 55% in size)
Outline: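 Same-well cytotoxicity counter screen of the Tox21 10K library in ME-180 cells. The readout is ATP-dependent luminescence after 5 h compound treatment. Data are normalised to DMSO and tetra n-octyl ammonium bromide controls.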

[18] = qHTS assay to identify small molecule agonists of the AP-1 signaling pathway (AID 1159526; calls by dose curve)
[19] = target: Bile acid receptor (Homo sapiens) (UniProt Q96RI1); assay: qHTS assay to identify small molecule antagonists of the farnesoid-X-receptor (FXR) signaling pathway (AID 743217; active = well fitted inhibition curve with a large enough effect in the signal ratio in the repeat runs, not every such curve was filed as active; the % refers to the signal ratio)
Chain of Bile acid receptor (Homo sapiens) (Q96RI1 whole entry, looked up): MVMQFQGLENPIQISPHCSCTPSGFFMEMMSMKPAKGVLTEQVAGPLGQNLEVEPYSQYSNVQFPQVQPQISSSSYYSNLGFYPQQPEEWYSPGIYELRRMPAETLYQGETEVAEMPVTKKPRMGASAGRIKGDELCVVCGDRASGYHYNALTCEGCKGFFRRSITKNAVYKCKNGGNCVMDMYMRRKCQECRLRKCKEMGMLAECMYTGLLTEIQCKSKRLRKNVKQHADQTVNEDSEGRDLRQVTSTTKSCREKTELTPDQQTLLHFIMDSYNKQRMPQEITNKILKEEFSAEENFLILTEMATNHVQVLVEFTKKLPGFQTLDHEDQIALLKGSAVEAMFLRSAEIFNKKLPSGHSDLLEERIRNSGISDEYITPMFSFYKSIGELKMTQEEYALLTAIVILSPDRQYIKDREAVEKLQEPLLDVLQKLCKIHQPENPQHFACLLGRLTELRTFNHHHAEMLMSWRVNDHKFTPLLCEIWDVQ
Outline: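 Antagonist mode: chenodeoxycholic acid at 50 uM final stimulates a UAS-driven beta-lactamase reporter in HEK 293T FXR-bla cells during 16 h, 37C compound exposure. Read-out is FRET substrate fluorescence after 2 h at room temperature.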

[20] = target: Bile acid receptor (Homo sapiens) (UniProt Q96RI1); assay: qHTS assay to identify small molecule agonists of the farnesoid-X-receptor (FXR) signaling pathway (AID 743220; active = well fitted activation curve with a large enough effect in the signal ratio in the repeat runs, not every such curve was filed as active; the % refers to the signal ratio)
Outline: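 FXR-UAS-bla HEK 293T cells carrying a UAS-driven beta-lactamase reporter were plated for 5 h at 37C/5% CO2, then exposed to DMSO-dissolved Tox21 10K compounds for 16 h at 37C. A LiveBLAzer B/G FRET substrate was loaded for 2 h at room temperature before fluorescence reading.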

Compound	Potency [1]	Potency [2]	Potency [3]	Potency [4]	Potency [5]	Potency [6]	outcome [7]	outcome [8]	Potency [9]	Potency [10]	outcome [11]	Potency [12]	outcome [13]	Potency [14]	Potency [15]	Potency [16]	Potency [17]	outcome [18]	Potency [19]	outcome [20]
CCCCC(CC)COC(=O)c1ccc(C(=O)OCC(CC)CCCC)c(C(=O)OCC(CC)CCCC)c1 (stereo not drawn)	inactive	inactive	inactive	inactive	inactive	inactive	inactive	inactive	inactive	inactive	inactive	inactive	inactive	inactive	inactive	inactive	inactive	inactive		
Cc1ccc(OP(=O)(Oc2ccc(C)cc2)Oc2ccc(C)cc2)cc1	inactive	inactive	inactive	inactive	inactive	inactive	inactive	inactive	inactive	inactive	inactive	inactive	inactive	inactive	inactive	12.2 µM (active)	inactive	inactive		
c1ccc(NNc2ccccc2)cc1		inactive	inactive	inactive	inactive	inactive	inactive	inactive	inactive	inactive	inactive	inactive	inactive	inactive	inactive	inactive	inactive	inactive	inactive	inactive
Nc1c(Cl)cc([N+](=O)[O-])cc1Cl		inactive	inactive and 4.36 µM (active)	inactive	2.75 µM (active)	inactive and 4.36 µM (active)	inactive	inactive	inactive	inactive	inactive	inactive	inactive	inactive	inactive	inactive and 27.3 µM (active)	inactive	inactive	inactive	inactive
Clc1nc(Cl)nc(Cl)n1	inactive	inactive	inactive	inactive	inactive	inactive	inactive	inactive	inactive	inactive	inactive	inactive	inactive	inactive	inactive	inactive	inactive	inactive		
CC(C)(C)c1ccccc1O	inactive	inactive	inactive	inactive	inactive	inactive	inactive		inactive	inactive	inactive	inactive	inactive	inactive	inactive	inactive	inactive			
Cc1cc(Cl)ccc1OCCCC(=O)O	inactive	inactive	inactive	inactive	inactive	inactive	inactive	inactive	inactive	inactive	inactive	inactive	inactive	inactive	inactive	inactive	inactive	inactive	inactive	inactive
